Hits are enriched below; roughly 4.2% of the tested compounds scored in any of these assays.
Cav3 T inh = blocks human Cav3.2 T-type calcium channel. O95180. Cav3.2-expressing cells, Fluo-4 calcium fluorescence FDSS; stronger effect = lower value. B-score at 10 µM. 100,000 tested, 4% active. AID 449739;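 active means single-dose well whose peak fluorescence ratio is a statistical outlier from its plate by either plate-standardised score or position-corrected B-score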
Pyk2 oligo antag = blocks oligomerization of human Pyk2 in cells; Q14289; Q293 cells, Pyk2 FERM NanoBiT luminescence; stronger effect = lower value; z-score (the deposit names both 25 µM and 10 µM); 99,000 tested, 0.83% active; AID 1347419;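 active means Z-score of -3 or lower, scaled per plate to the spread of control and sample wells; inactive means z-score above -3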;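 further: negative z-score means lost luminescence so less FERM oligomerization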
E coli RNAP = inhibitors of Escherichia coli RNA polymerase; 62,000 tested, 0.2% active; P0A8V2; E. coli RNA polymerase, fluorescence transcription assay; inhibition, %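 (tested at 10 µM)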; in the data active means inhibition above about 20%
CD11b adhes enh = CD11b/CD18-fibrinogen binding enhancement; P05107+P11215; K562 CD11b/CD18 adhesion to fibrinogen, ATPlite luminescence; activation, % at 10 µM; 93,000 tested, 0.07% active; AID 1499;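 active means 10 µM primary screen giving 50% or more activity, confirmed by 40% or more on retest at that dose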
Mac1 fbg inh = inhibitors of human CD11b/CD18 binding to fibrinogen | 93,000 tested, 0.54% active | P05107+P11215 | AID 1497 | inhibition, % at 10 µM | K562 CD11b/CD18 adhesion to fibrinogen, ATPlite luminescence; Mn2+ added to activate the integrin;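 active means primary inhibition of 50% or more at 10 µM, then 40% or more on retest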
Hits are given with their value.

Cc1[nH]nc(-c2ccc(O)cc2O)c1-c1ccc(Cl)cc1 was read as Cav3 T inh -4.8, Pyk2 oligo antag inactive and E coli RNAP inactive.
Screening CCn1ncc(/C=C/C(=O)Nc2c(C)nn(Cc3ccc(Cl)cc3Cl)c2C)c1C returned Cav3 T inh inactive, Pyk2 oligo antag inactive, CD11b adhes enh inactive and Mac1 fbg inh inactive.
`Cc1nc2c(C(=O)NCCC(C)C)c[nH]n2c(=O)c1Cc1ccccc1F` gave Cav3 T inh -5.2, Pyk2 oligo antag inactive, CD11b adhes enh inactive and Mac1 fbg inh 81.
O=c1c2sccc2n(Cc2cccc(F)c2)c(=O)n1-c1ccc(F)cc1 was read as CD11b adhes enh inactive and Mac1 fbg inh inactive.
Cc1ccccc1NC(=O)c1ccc(Cl)c(NC(=O)c2ccncc2)c1 was read as Pyk2 oligo antag inactive.
For Cc1cccc(Nc2nc(-c3cccs3)cs2)n1 the results were Cav3 T inh inactive and Pyk2 oligo antag inactive.
O=c1cc(N2CCc3ccccc3C2)[nH]c(=O)n1Cc1ccc(F)cc1 was read as Cav3 T inh -4, Pyk2 oligo antag inactive and E coli RNAP inactive.
Screening Cc1cc(C(=O)CSc2nnc(N)s2)c(C)n1CCc1ccc(Cl)cc1 returned Cav3 T inh -4.9, Pyk2 oligo antag inactive, E coli RNAP inactive, CD11b adhes enh inactive and Mac1 fbg inh inactive.
For COc1ccc(-c2cc(C(=O)N3CCN(C(c4ccccc4)c4ccccc4)CC3)no2)cc1OC the results were Cav3 T inh -6.3, Pyk2 oligo antag inactive, E coli RNAP inactive, CD11b adhes enh inactive and Mac1 fbg inh inactive.
COc1ccc(OC)c(NC(=O)C(=O)/C=C(\O)c2cc(OC)ccc2OC)c1 was read as Cav3 T inh -5.2, Pyk2 oligo antag inactive, CD11b adhes enh inactive and Mac1 fbg inh inactive.
For CCOC(=O)N1CCN(C(=O)c2noc(C(C)C)c2[N+](=O)[O-])CC1 the results were Cav3 T inh inactive.
For CC(C)CCNC(=O)C(c1ccncc1)N(Cc1cccs1)C(=O)Cn1nnc(-c2ccc(F)cc2)n1 (configuration not stated) the results were Cav3 T inh -7.4 and Pyk2 oligo antag inactive.
Screening CSc1ccc(/C=C(\C#N)C(=O)Nc2cccc(C)c2)cc1 returned CD11b adhes enh inactive and Mac1 fbg inh inactive.
COc1ccccc1NC(=S)NCCSc1ccc(C)cc1 was read as Pyk2 oligo antag inactive, CD11b adhes enh inactive and Mac1 fbg inh inactive.
For CCn1c(SCC(=O)N2CCN(c3ccc(F)cc3)CC2)nc2ccccc2c1=O the results were Cav3 T inh inactive, Pyk2 oligo antag inactive, E coli RNAP inactive, CD11b adhes enh inactive and Mac1 fbg inh inactive.
`Cc1ccc(C)n1-c1ccc(C(=O)NN)cc1` gave CD11b adhes enh inactive and Mac1 fbg inh inactive.
O=C(COC(=O)[C@H](Cc1ccccc1)NC(=O)c1ccco1)NCc1ccccc1 was read as Cav3 T inh inactive, Pyk2 oligo antag inactive, CD11b adhes enh inactive and Mac1 fbg inh inactive.
`O=C(c1ccc2ccccc2c1)N1CCN(c2ccc(C(F)(F)F)cn2)CC1` gave Cav3 T inh inactive, Pyk2 oligo antag inactive, CD11b adhes enh inactive and Mac1 fbg inh inactive.
For O=C(CSc1nc2ccccc2c(=O)n1Cc1ccco1)N1CCN(c2ccccc2)CC1 the results were Cav3 T inh -4.9, Pyk2 oligo antag inactive, E coli RNAP inactive, CD11b adhes enh inactive and Mac1 fbg inh inactive.
`CCOC(=O)c1c(-c2cccs2)csc1NC(=O)CSc1ncn[nH]1` gave Cav3 T inh -4.7, Pyk2 oligo antag inactive and E coli RNAP inactive.
Screening O=C(NCc1ccc(Cl)cc1)c1ccc(Cn2cc(C(F)(F)F)ccc2=O)cc1 returned Cav3 T inh -5.7 and Pyk2 oligo antag inactive.
Screening Cc1csc2ncc(C(=O)Nc3ccon3)c(=O)n12 returned Cav3 T inh inactive, Pyk2 oligo antag inactive and E coli RNAP 24.
Screening COc1ccccc1NC(=O)N1c2ccc(F)cc2CCC1C (configuration not stated) returned Cav3 T inh -5.1, Pyk2 oligo antag inactive, E coli RNAP inactive, CD11b adhes enh inactive and Mac1 fbg inh inactive.
Cn1cccc1Cc1nnc(SCC(=O)Nc2ccc3c(c2)OCO3)n1CCc1ccccc1 was read as Cav3 T inh -9.2, E coli RNAP inactive, CD11b adhes enh inactive and Mac1 fbg inh inactive.
`Cc1occc1C(=O)Nc1cccc(C(=O)NCc2ccccc2)c1` gave Cav3 T inh -3.8, Pyk2 oligo antag inactive, E coli RNAP inactive, CD11b adhes enh inactive and Mac1 fbg inh inactive.
For CCOc1cccc(NC(=O)C2CC(=O)N(C)C(=Nc3ccccc3)S2)c1 (configuration not stated) the results were Cav3 T inh -4.5, Pyk2 oligo antag inactive, E coli RNAP inactive, CD11b adhes enh inactive and Mac1 fbg inh inactive.
Screening CN1c2ccccc2-c2nc3ccccc3n2C1c1ccccn1 (configuration not stated) returned Cav3 T inh inactive, Pyk2 oligo antag inactive, E coli RNAP inactive, CD11b adhes enh inactive and Mac1 fbg inh inactive.
For CC(C)(C)c1nn2cnnc2n(/N=C/c2ccc(O)cc2)c1=O the results were Pyk2 oligo antag inactive, CD11b adhes enh inactive and Mac1 fbg inh inactive.
CCOC(=O)C[C@H]1c2ccc(C(F)(F)F)cc2S(=O)(=O)N1c1cccc(OC)c1 was read as Cav3 T inh inactive.
`Cc1ccc(NC(=O)C2(c3cccs3)CCOCC2)cc1C` gave CD11b adhes enh inactive and Mac1 fbg inh inactive.
`Cc1c(C(=O)NC2CCCc3ccccc32)oc2ccccc12` (configuration not stated) gave Cav3 T inh -4.6, Pyk2 oligo antag inactive, CD11b adhes enh inactive and Mac1 fbg inh inactive.
`Cc1ccc(Nc2nc(N)nc(CN3CCN(Cc4ccc5c(c4)OCO5)CC3)n2)cc1` gave Cav3 T inh inactive, Pyk2 oligo antag inactive and E coli RNAP inactive.
`CCN(CC)c1ccc(-c2nc3cnccn3c2NC2CCCC2)cc1` gave Cav3 T inh -6.2 and Pyk2 oligo antag inactive.
Screening Cc1cccc(OCC(=O)Nc2ccccc2N2CCN(C(=O)C(C)C)CC2)c1C returned Cav3 T inh -4.9, Pyk2 oligo antag inactive, E coli RNAP inactive, CD11b adhes enh inactive and Mac1 fbg inh inactive.
`Cc1cc(C)n(C(C[N+](=O)[O-])c2ccc(Cl)cc2)n1` (configuration not stated) gave Cav3 T inh inactive, Pyk2 oligo antag inactive, CD11b adhes enh inactive and Mac1 fbg inh inactive.
